NCOA3 inh – human NCOA3 inhibition | inhibition, % at 3.6 µM | HEK293 GAL4-SRC3 luciferase reporter, luminescence | Q9Y6Q9 | actives 0.17% (n = 360,000);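 active means inhibition above a per-campaign cutoff, the mean of all compounds plus 3 SD, cut at about 60% in these data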;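 further: higher means less SRC3-driven luciferase light from the GAL4 reporter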
NR5A2 inv ag – suppresses constitutive activity of human LRH-1; O00482; HEK293T StAR-luciferase reporter, LRH-1 transfected, 24 h; inhibition, % at 3.6 µM; actives 0.13% (n = 360,000); AID 602396;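 active means inhibition above the mean inhibition of all tested compounds plus 3 SD, cut at about 73% in these data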
Target sequence (O00482 whole entry, looked up): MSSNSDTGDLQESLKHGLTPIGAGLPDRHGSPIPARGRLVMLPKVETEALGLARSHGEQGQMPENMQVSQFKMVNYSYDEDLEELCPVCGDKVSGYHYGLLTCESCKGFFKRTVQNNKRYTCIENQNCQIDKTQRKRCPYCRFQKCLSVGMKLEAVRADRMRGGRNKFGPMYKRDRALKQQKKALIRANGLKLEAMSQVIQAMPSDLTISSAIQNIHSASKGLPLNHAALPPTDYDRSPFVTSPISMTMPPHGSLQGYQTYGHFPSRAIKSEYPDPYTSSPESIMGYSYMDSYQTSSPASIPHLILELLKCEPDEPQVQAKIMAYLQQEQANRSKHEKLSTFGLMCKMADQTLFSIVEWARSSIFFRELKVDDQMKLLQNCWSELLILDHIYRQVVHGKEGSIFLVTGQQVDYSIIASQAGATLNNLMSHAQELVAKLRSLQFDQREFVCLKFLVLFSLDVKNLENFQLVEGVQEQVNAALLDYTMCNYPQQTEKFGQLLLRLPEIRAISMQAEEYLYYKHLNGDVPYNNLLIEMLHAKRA
NCOA2 inhibitor – inhibits human steroid receptor coactivator 2 | Q15596 | HEK293 GAL4-SRC2 luciferase reporter, luminescence | inhibition, % at 9 µM | actives 0.17% (n = 370,000) | AID 651957;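 active means inhibition above the mean inhibition of all tested compounds plus 3 SD, set per campaign, cut at about 52% in these data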
Shn3 3UTR inh – reduces Shn3 3'UTR luciferase signal in osteoblasts | actives 0.52% (n = 360,000) | AID 588674 | inhibition, % at 12.5 µM | Clone20 osteoblast Shn3 3'UTR firefly luciferase, 24 h;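 active means mean inhibition of at least 75% with every replicate also reaching 75%; inconclusive means mean inhibition at least 75% but some replicate below; inactive means mean inhibition below 75%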
NCOA1 inh – inhibitors of human steroid receptor coactivator 1 (SRC1). actives 0.12% (n = 360,000). HEK293 GAL4-SRC1 luciferase reporter, luminescence. Q15788. inhibition, % at 3.6 µM;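 active means inhibition above the campaign mean plus 3 SD, with each screening campaign given its own cutoff, cut at about 60% in these data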
LMP1 NFkB inh – inhibitors of Epstein-Barr LMP1-induced NF-kappaB reporter. LMP1-induced NF-kappaB luciferase reporter cells, luminescence. inhibition, % at 12.5 µM. actives 0.69% (n = 350,000); in the data active means inhibition above about 41%; inconclusive means no clear call, values can overlap the other calls
A number is an active result. Sampled rows, rich in hits. Any-hit rate of the full collection: about 1.2%.

`Cc1ccc(-c2cc3cccc[n+]3cc2-c2ccc(C)cc2)cc1` gave NCOA3 inh inactive, NR5A2 inv ag 84, NCOA2 inhibitor inactive, Shn3 3UTR inh inactive, NCOA1 inh inactive and LMP1 NFkB inh inactive.
Screening COc1ccc(C(=O)CN2C(=O)c3ccccc3S2(=O)=O)cc1 returned NCOA3 inh inactive, NR5A2 inv ag inactive, NCOA2 inhibitor 80.7, Shn3 3UTR inh inactive and NCOA1 inh inactive.
For CCOc1ccc(-n2c(SCC(=O)Nc3ccc(S(=O)(=O)Nc4cc(C)nc(C)n4)cc3)nnc2-c2ccco2)cc1 the results were NCOA2 inhibitor inactive.
For O=C(CSc1nnc(-c2cccnc2)n1-c1ccc(Cl)cc1)c1ccc(F)cc1 the results were NCOA2 inhibitor inactive.
For Cc1nc(N2CCCCC2C)c2nnn(Cc3ccccc3)c2n1 (stereo unspecified) the results were NCOA2 inhibitor inactive.
Screening Nc1[nH]c(C(=O)c2ccc(Br)cc2)c(-c2ccc(Cl)cc2)c1C(=O)NCCc1c[nH]c2ccccc12 returned NCOA2 inhibitor inactive.
For CC(=NNC(=S)N1CCN(c2ccccn2)CC1)c1nccs1 the results were NCOA3 inh inactive, NR5A2 inv ag inactive, Shn3 3UTR inh 85, NCOA1 inh inactive and LMP1 NFkB inh 74.
For CCOc1ccc(OCc2ccc(C(=O)N/N=C(\C)c3ccccn3)cc2)cc1 the results were NCOA3 inh inactive, NR5A2 inv ag inactive, NCOA2 inhibitor inactive, Shn3 3UTR inh 91.5, NCOA1 inh inactive and LMP1 NFkB inh inactive.
COc1ccc(NC(=O)CCOc2cc(C)ccc2C)cc1S(=O)(=O)N1CCCCC1 was read as NCOA3 inh inactive, NR5A2 inv ag inactive, NCOA2 inhibitor inactive, Shn3 3UTR inh 93, NCOA1 inh inactive and LMP1 NFkB inh inactive.
CCCCC(CC)CN=C(N)NC(N)=NCCCCCCN=C(N)NC(N)=NCC(CC)CCCC (stereo unspecified) was read as NCOA3 inh inactive, NR5A2 inv ag inactive, Shn3 3UTR inh 96.8, NCOA1 inh inactive and LMP1 NFkB inh inactive.
Screening O=C1CCC(C(=O)OCC(=O)c2ccccc2)N1 (stereo unspecified) returned NCOA3 inh inactive, NR5A2 inv ag inactive, NCOA2 inhibitor inactive, Shn3 3UTR inh inactive, NCOA1 inh inactive and LMP1 NFkB inh inactive.
For CCOc1cccc(-c2c(C(=O)N/N=C(\C)c3ccccn3)nnn2-c2nonc2N)c1 the results were NCOA3 inh inactive, NR5A2 inv ag inactive, NCOA2 inhibitor inactive, Shn3 3UTR inh 93.9, NCOA1 inh inactive and LMP1 NFkB inh 65.0.
For CC(=O)c1cccc(Nc2nc(-c3cccc([N+](=O)[O-])c3)cs2)c1 the results were NCOA3 inh inactive, NR5A2 inv ag inactive, NCOA2 inhibitor inactive, Shn3 3UTR inh inactive, NCOA1 inh inactive and LMP1 NFkB inh inactive.
CCOc1ccc(/C=C2/SC(=S)N(CCC(=O)Nc3ccc(C(=O)O)cc3)C2=O)cc1 was read as NCOA3 inh inactive, NR5A2 inv ag inactive, NCOA2 inhibitor inactive, Shn3 3UTR inh inactive, NCOA1 inh inactive and LMP1 NFkB inh inactive.
Screening CCCn1c(NC(=O)c2ccc(Cl)c(S(=O)(=O)N3CCCC3)c2)nc2ccccc21 returned NCOA3 inh inactive, NR5A2 inv ag inactive, NCOA2 inhibitor inactive, Shn3 3UTR inh 90.7, NCOA1 inh inactive and LMP1 NFkB inh inactive.
COc1cccc(-c2nc(NC3CCCC3)c3ccccc3n2)c1O was read as NCOA3 inh inactive, NR5A2 inv ag inactive, NCOA2 inhibitor inactive, Shn3 3UTR inh 86.3, NCOA1 inh inactive and LMP1 NFkB inh inactive.
Screening CCC(=O)OCCNc1cc(Sc2nc3ccccc3[nH]2)c2nonc2c1[N+](=O)[O-] returned NCOA3 inh inactive, NR5A2 inv ag inactive, NCOA2 inhibitor inactive, Shn3 3UTR inh 96, NCOA1 inh inactive and LMP1 NFkB inh inactive.
CC(C)(C)S(=O)N1C[C@@H]2CC(=O)C(c3ccccc3)=C2[C@H]1CCO (stereo partly specified) was read as NCOA2 inhibitor inactive.
COc1ccc2[nH]c(=O)c3c(c2c1)OC(C)(C)C=C3 was read as NCOA3 inh inactive, NR5A2 inv ag inactive, NCOA2 inhibitor 63, Shn3 3UTR inh inactive, NCOA1 inh inactive and LMP1 NFkB inh inactive.
COc1ccccc1/C=C/C(=O)/C=C/c1ccccc1O was read as NCOA3 inh inactive, NR5A2 inv ag inactive, NCOA2 inhibitor inactive, Shn3 3UTR inh inactive, NCOA1 inh inactive and LMP1 NFkB inh inactive.
Screening O=C(O)CCSc1nnc(-c2ccc3c(c2)OCO3)o1 returned NCOA3 inh inactive, NR5A2 inv ag inactive, NCOA2 inhibitor 69.6, Shn3 3UTR inh inactive, NCOA1 inh inactive and LMP1 NFkB inh inactive.
For Cc1ccc(S(=O)(=O)N2CCCCC2)cc1NC(=O)Cn1ccc(C(F)(F)F)n1 the results were NCOA3 inh inactive, NR5A2 inv ag inactive, NCOA2 inhibitor inactive, Shn3 3UTR inh inactive, NCOA1 inh inactive and LMP1 NFkB inh inactive.
CCOC(=O)c1cnc(Nc2nc3ccccc3o2)nc1CSc1nnc(C)s1 was read as NCOA3 inh inactive, NR5A2 inv ag inactive, NCOA2 inhibitor inactive, Shn3 3UTR inh inactive, NCOA1 inh inactive and LMP1 NFkB inh inactive.
For COc1cccc2sc(=NC(=O)CS(=O)(=O)c3ccc(Cl)cc3)n(C)c12 the results were NCOA3 inh inactive, NR5A2 inv ag inactive, NCOA2 inhibitor inactive, Shn3 3UTR inh 88.2, NCOA1 inh inactive and LMP1 NFkB inh inactive.
`COc1ccc(CNCC#CC2=CCCCC2)c(OC)c1` gave NCOA2 inhibitor inactive.
CCCC(=O)NC(c1cccc([N+](=O)[O-])c1)c1ccc2cccnc2c1O (stereo unspecified) was read as NCOA3 inh inactive, NR5A2 inv ag inactive, NCOA2 inhibitor inactive, Shn3 3UTR inh 87.5, NCOA1 inh inactive and LMP1 NFkB inh 67.6.
CC(NC(=O)Nc1nnc(C(F)(F)F)s1)(C(F)(F)F)C(F)(F)F was read as NCOA3 inh 83.5, NR5A2 inv ag 89.6, NCOA2 inhibitor inactive, Shn3 3UTR inh inactive, NCOA1 inh inactive and LMP1 NFkB inh 43.5.
`COc1c(CC=C(C)C)cc(C2CC(=O)c3c(O)cc(O)cc3O2)cc1CC=C(C)C` (stereo unspecified) gave NCOA3 inh inactive, NR5A2 inv ag inactive, NCOA2 inhibitor inactive, Shn3 3UTR inh 90, NCOA1 inh inactive and LMP1 NFkB inh inactive.
Screening Oc1c(N=NC(=S)Nc2ccccc2F)c2ccccc2n1Cc1cccc(Cl)c1 returned NCOA3 inh inactive, NR5A2 inv ag inactive, NCOA2 inhibitor inactive, Shn3 3UTR inh inactive, NCOA1 inh inactive and LMP1 NFkB inh 44.
`O=C(Nc1nncs1)c1cc2c(s1)CCC2` gave NCOA3 inh inactive, NR5A2 inv ag inactive, NCOA2 inhibitor inactive, Shn3 3UTR inh inactive, NCOA1 inh inactive and LMP1 NFkB inh inactive.

Assay outcomes: PubChem, several laboratories
